The record followed here is PubChem BioAssay.

Each structure is given as a SMILES string.

The test deals with Sonic hedgehog protein (Shh). Kind of test: small-molecule binders of Shh protein, primary screen, biochemical, small-molecule microarray, 635/667 nm fluorescence (AID 1151).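 Further: Shh protein binding to compounds spotted on small-molecule microarray slides; score combines spot fluorescence intensity with signal-to-noise across triplicate slides.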 Conditions: small-molecule microarray binding, 635 nm fluorescence; higher = more signal.
In turn, `C=CC1c2cc(O)c(OC)cc2CCN1Cc1cccc(OC(F)(F)F)c1` (stereo not given) came in with a composite z-score of 0.12.

Turning to `CC(C)[Si](C#C[Si](C(C)C)(C(C)C)C(C)C)(O[C@H](C)c1cn(Cc2ccccc2)nn1)C(C)C`, the composite z-score is 0.372.

Regarding `O=C1O[C@H](c2ccccc2)[C@H](c2ccccc2)N2[C@H]1[C@@H](C(=O)NC[C@H](O)c1ccccc1)[C@]1(C(=O)Nc3ccc(C#CC4=CCCCC4)cc31)[C@H]2c1ccccc1OCCO`, the composite z-score is 0.134.

`COc1ccc(-c2cc3c(c(Cc4ccccc4)n2)[Si](C(C)C)(C(C)C)OC3)cn1` had a composite z-score of -0.093.

Regarding `C=CCC(OC(C)=O)[C@@H]1[C@@H](N(Cc2ccc(-c3cccc(C(F)(F)F)c3)o2)C(=O)Cc2ccc(OC)cc2)c2cc(OCCCO)ccc2N1C(=O)c1ccc2ccccc2c1` (stereo not given in full), the composite z-score is 0.804.

Compound `CCC(CC)C(O)C1C=CC2C(=O)N(c3ccccc3)C(=O)C2N1Nc1ccccc1` (stereo not given) had a composite z-score of 0.494.

`CN1C(=O)C2C=CC(C(O)c3c(F)cccc3Cl)N(NC(=O)OC(C)(C)C)C2C1=O` (stereo not given) displayed a composite z-score of -0.0049.

In the case of `C=C[C@H](C)[C@@H](OC(=O)Nc1ccc(SC)cc1)c1ccc(O)c2ccccc12`, the composite z-score was 1.76.

Compound `COc1ccccc1CN1C(=O)c2ccccc2[C@@H](C(=O)NCc2ccccc2)[C@@H]1c1ccc(CO)cc1` returned a composite z-score of 0.496.

Turning to `O=C1OCC=C[C@H]2OC34C=CCN(Cn5nnc6ccccc65)C(=O)[C@H]3N(CCCCCO)C(=O)[C@@H]4[C@@H]12` (stereo not given in full), the composite z-score was -0.502.

In the case of `Cc1ccc(S[C@]2(C(=O)NCC(C)C)CC(=O)N(Cc3cc(C(F)(F)F)cc(C(F)(F)F)c3)[C@@H]2c2ccc(CO)cc2)cc1`, the composite z-score is 0.391.

Compound `CS(=O)(=O)CCOC(=O)C1=CC(CCCO)=CC(C2CC2)N(Cc2cc3c(cc2Br)OCO3)C=C1C(=O)OCCS(C)(=O)=O` (stereo not given) showed a composite z-score of 0.358.

Compound `C=CCOC(=O)[C@H]1[C@@H]2C(=O)O[C@@H](c3ccccc3)[C@@H](c3ccccc3)N2[C@@H](c2ccc(OCCOC(=O)[C@H]3C[C@H]4C(=O)N[C@@H](CCCCN(C)C)C(=O)N4[C@H]3c3cccc(OCCO)c3)cc2)[C@]12C(=O)Nc1ccc(I)cc12` returned a composite z-score of 2.27.

In turn, `COc1ccc([Si](C)(C)[C@H]2[C@H](CC(=O)N3CCC[C@H]3CO)O[C@@]3(C(=O)N(Cc4cccc(N5CCOC5=O)c4)c4ccccc43)[C@@H]2C)cc1` returned a composite z-score of 1.99.

Turning to `O=C1OCCC=C[C@H]2OC34C=CCN(c5ccc(Cl)cc5)C(=O)[C@H]3N(CCCO)C(=O)[C@@H]4C12` (stereo not given in full), the composite z-score turned out to be 0.0088.

The compound `COc1ccc(C(O)C2C=CC3C(=O)N(C)C(=O)C3N2N(c2ccccc2)c2ccccc2)c2ccccc12` (stereo not given) yielded a composite z-score of 1.11.

`COCC(=C=CC[C@H](O)c1cccc(OCCO)c1)CCO` displayed a composite z-score of 1.81.

For `CC[C@@H]1C=C(C(=O)O)[C@H](c2ccc(C)cc2)N1S(=O)(=O)c1ccc(C)cc1`, the composite z-score was -0.103.

Take `O=C1NC(=O)C2C1C=CC(C(O)C1CC=CCC1)N2Nc1ccccn1` (stereo not given): the composite z-score turned out to be 0.682.

The compound `COc1ccc(C(=O)Nc2cccc(CN3C(=O)[C@]4(O[C@H](CCn5cc(CCO)nn5)[C@@H]([Si](C)(C)c5ccc(OC)cc5)[C@@H]4C)c4ccccc43)c2)cc1` gave a composite z-score of 1.21.

With `CS(=O)(=O)CCOC(=O)C1=CC(CCCO)=CC(c2ccc(CN3CCCC3)cc2)N(Cc2cccc(OC(F)(F)F)c2)C=C1C(=O)OCCS(C)(=O)=O` (stereo not given), the composite z-score is 0.798.

For the compound `COC(=O)c1c2oc(c1C(=O)OC)C(=O)N[C@@H](C(C)C)Cn1cc(nn1)C1(CCCCC1)NC(=O)N[C@H](CO)CC2`, the composite z-score was determined as 0.246.

With `O=C1O[C@@H](c2ccccc2)[C@@H](c2ccccc2)N2[C@@H](c3ccc(OCCO)cc3)[C@]3(C(=O)Nc4ccc(C#CCCO)cc43)[C@@H](C(=O)NC[C@H](O)c3ccccc3)[C@H]12`, the composite z-score amounted to 1.88.

In turn, `CC(c1ccccc1)C(O)C1C=CC2C(=O)N(c3ccccc3)C(=O)C2N1Nc1ccccc1` (stereo not given) displayed a composite z-score of 0.843.

Turning to `CC1CC/C=C\[C@H]2OC34C=CCN(Cc5ccccc5)C(=O)[C@H]3N(C(C)CO)C(=O)[C@@H]4C2C(=O)O1` (stereo not given in full), the composite z-score was 0.473.
